According to PubChem BioAssay (Tox21):
Records with an inconclusive call do not appear. The source made the active and inactive calls. Unless noted, the call rests on the fitted dose curve; in most records, active means well fitted curve in the direction sought with a large enough effect in the repeat runs; inconclusive means weak or mixed curves; inactive means no such curve, though single readings can be large; an effect the other way counts as inactive or inconclusive.

Legend:
[1] = molecular target: Thyrotropin receptor (Homo sapiens) (UniProt P16473); test: qHTS assay to identify small molecule agonists of the thyroid stimulating hormone receptor (TSHR) signaling pathway (AID 1224843; calls by dose curve; further: nearly all actives have a fitted effect of over 45% in size; further: potency means the concentration at half of the fitted maximal effect)
Procedure, shortened: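 HEK293 cells stably bearing the thyrotropin receptor were plated at 800 cells/well and challenged with compound (30 min, RT). Accumulated cAMP was quantified via cAMP-d2 competing for cryptate-tagged antibody.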

[2] = qHTS assay to identify small molecule agonists of the hypoxia (HIF-1) signaling pathway - cell viability counter screen (AID 1224844; calls by dose curve; further: nearly all actives have a fitted effect of over 50% in size)
Procedure, shortened: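 ME-180 HRE-bla cells, 2,000/well, 0.5% dialyzed FBS; 5 hr settle, 17 hr compound at 37C/5% CO2; CCF4-AM reporter read first, then CellTiter-Glo luminescence after 30 min RT.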

[3] = qHTS assay to identify small molecule agonists of H2AX (AID 1224845; active means well fitted activation curve with a large enough effect in the signal ratio in the repeat runs, not every such curve was filed as active; the % refers to the signal ratio)
Procedure, shortened: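 Phospho-H2AX Ser139 measured by HTRF (ex 320 nm; em 665 and 620 nm) after 24 hr antibody incubation. Compounds, 15 concentrations, 0.76% DMSO, were applied to CHO-K1 cells for 3hr at 37C before lysis.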

[4] = qHTS assay to identify small molecule agonists of the hypoxia (HIF-1) signaling pathway (AID 1224846; active means well fitted activation curve with a large enough effect in the signal ratio in the repeat runs, not every such curve was filed as active; the % refers to the signal ratio)
Procedure, shortened: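 Cell line: CellSensor HRE-bla ME-180; 2,000 cells/well; 0.5% dialyzed FBS; 5 h preincubation; DMSO compound pin transfer; 17 h, 37C, 5% CO2; CCF4-AM added; bla FRET signal scored for activation.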

[5] = qHTS assay to identify small molecule agonists of H2AX - cell viability counter screen (AID 1224847; calls by dose curve;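 further: wild-type CHO-K1 cells; top concentration of the series differs between compounds; nearly all actives have a fitted effect of over 30% in size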)
Procedure, shortened: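 After overnight plating of 1000 CHO-K1 cells per well, a 15-concentration compound series was applied for 3 hr at 37C. Luminescence from CellTiter-Glo, read following 30 min at room temperature, reflected cell viability.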

[6] = qHTS RealTime-Glo MT Cell Viability Assay in HepG2 cells - 24 hour (AID 1224867); further: nearly all actives have a fitted effect of over 50% in size
Procedure, shortened: (§1)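 HepG2 cells were seeded at 600 cells/well together with NanoLuc luciferase and a cell-permeant prosubstrate, preincubated 5 h at 37 C/5% CO2, then pin-dosed with compounds in DMSO. Nonlytic luminescence from viable cells was read at each time point.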

[7] = qHTS RealTime-Glo MT Cell Viability Assay in HEK293 cells - 32 hour (AID 1224868); further: top concentration of the series differs between compounds; nearly all actives have a fitted effect of over 50% in size
Procedure, shortened: (§2)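 HEK293 cells were seeded at 600 cells/well together with NanoLuc luciferase and cell-permeant prosubstrate, preincubated 5 h at 37 C/5% CO2, then given compound in DMSO by pintool. Luminescence from viable-cell prosubstrate reduction was read repeatedly over 40 h.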

[8] = qHTS RealTime-Glo MT Cell Viability Assay in HepG2 cells - 40 hour (AID 1224870); further: nearly all actives have a fitted effect of over 50% in size
Procedure, shortened: (§3)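 Real-time viability: cells seeded at 600 per well together with NanoLuc and cell-permeant prosubstrate, compounds added after 5 h incubation. Luminescence tracked at 0, 8, 16, 24, 32 and 40 h of exposure.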

[9] = A CellTox Green Cytotoxicity Assay to monitor cytotoxicity in HEK293 cells - 40 hour (AID 1224871); further: nearly all actives have a fitted effect of over 45% in size
Procedure, shortened: (§4)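 Nonlytic real-time cytotoxicity: HEK293 + CellTox Green reagent plated, 5 h preincubation, pintool compound addition (23 nL in DMSO), 37 C for 40 h, fluorescence measured at successive time points.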

[10] = qHTS RealTime-Glo MT Cell Viability Assay in HEK293 cells - 16 hour (AID 1224872)
Procedure, shortened: as §2

[11] = qHTS RealTime-Glo MT Cell Viability Assay in HepG2 cells - 8 hour (AID 1224873); further: nearly all actives have a fitted effect of over 55% in size
Procedure, shortened: as §3

[12] = qHTS RealTime-Glo MT Cell Viability Assay in HEK293 cells - 40 hour (AID 1224874); conditions: RealTime-Glo luminescence; max response: hits give low values; further: nearly all actives have a fitted effect of over 50% in size
Procedure, shortened: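 Cells were seeded together with NanoLuc luciferase and a prosubstrate that viable cells reduce to a luciferase substrate. After a 5 h incubation at 37 C/5% CO2, compounds were added and luminescence was measured repeatedly during 40 h of treatment.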

[13] = A CellTox Green Cytotoxicity Assay to monitor cytotoxicity in HEK293 cells - 24 hour (AID 1224875); further: nearly all actives have a fitted effect of over 45% in size
Procedure, shortened: as §4

[14] = A CellTox Green Cytotoxicity Assay to monitor cytotoxicity in HepG2 cells - 16 hour (AID 1224876); further: nearly all actives have a fitted effect of over 45% in size
Procedure, shortened: (§5)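 Read-out is fluorescence of a cyanine dye excluded from live cells that stains DNA of dead HepG2 cells, with signal proportional to cytotoxicity. Plates were read at 0, 8, 16, 24, 32 and 40 h after compound addition.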

[15] = qHTS RealTime-Glo MT Cell Viability Assay in HepG2 cells - 32 hour (AID 1224877); further: nearly all actives have a fitted effect of over 55% in size
Procedure, shortened: as §1

[16] = A CellTox Green Cytotoxicity Assay to monitor cytotoxicity in HepG2 cells - 24 hour (AID 1224878); further: nearly all actives have a fitted effect of over 45% in size
Procedure, shortened: as §5

[17] = A CellTox Green Cytotoxicity Assay to monitor cytotoxicity in HepG2 cells - 40 hour (AID 1224879); further: nearly all actives have a fitted effect of over 40% in size
Procedure, shortened: as §5

[18] = qHTS assay to identify small molecule agonists of the estrogen related receptor (ERR) signaling pathway from Tox21 library (AID 1224849; calls by dose curve; further: nearly all actives have a fitted effect of over 15% in size); conditions: ERR reporter cell line, ONE-Glo luciferase, 18 h; at 92.4 µM (top of the series) unless noted
Procedure, shortened: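 ERR cells, 6 h pre-incubation 37 C/5% CO2; cpd in DMSO pinned; 18 h 37 C; ONE-Glo added, 30 min RT; luminescence read. Agonist mode, qHTS.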

[19] = A CellTox Green Cytotoxicity Assay to monitor cytotoxicity in HEK293 cells - 0 hour (AID 1224869); further: nearly all actives have a fitted effect of over 50% in size
Procedure, shortened: as §4
On the % scale 0 is the no-effect control and ±100 the full control effect.

Thyrotropin receptor (Homo sapiens), sequence (P16473 whole entry, looked up): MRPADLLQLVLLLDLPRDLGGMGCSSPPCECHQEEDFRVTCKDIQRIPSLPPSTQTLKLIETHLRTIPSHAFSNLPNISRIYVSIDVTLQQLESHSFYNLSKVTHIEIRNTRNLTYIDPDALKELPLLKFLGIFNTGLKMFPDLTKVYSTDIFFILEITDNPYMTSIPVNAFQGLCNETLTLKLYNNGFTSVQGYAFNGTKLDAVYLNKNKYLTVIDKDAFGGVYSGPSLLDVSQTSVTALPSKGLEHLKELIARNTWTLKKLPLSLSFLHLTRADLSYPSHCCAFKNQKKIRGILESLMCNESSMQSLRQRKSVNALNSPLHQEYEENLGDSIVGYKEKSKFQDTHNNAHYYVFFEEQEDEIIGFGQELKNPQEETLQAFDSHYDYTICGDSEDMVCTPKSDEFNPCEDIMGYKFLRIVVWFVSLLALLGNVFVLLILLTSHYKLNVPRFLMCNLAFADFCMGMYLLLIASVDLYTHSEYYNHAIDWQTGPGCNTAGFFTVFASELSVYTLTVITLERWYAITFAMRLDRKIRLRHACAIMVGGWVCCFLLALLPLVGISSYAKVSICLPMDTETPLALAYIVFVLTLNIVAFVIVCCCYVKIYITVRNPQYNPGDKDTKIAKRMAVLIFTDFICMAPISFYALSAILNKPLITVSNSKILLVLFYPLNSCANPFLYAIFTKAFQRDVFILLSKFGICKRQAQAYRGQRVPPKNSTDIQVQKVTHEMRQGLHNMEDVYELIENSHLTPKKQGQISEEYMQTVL

Cc1ccco1
inactive: Potency [1] | Potency [2] | Potency [3] | outcome [4] | Potency [5] | Potency [6] | Potency [7] | Potency [8] | Potency [9] | Potency [10] | Potency [11] | max response [12] 15.4% | Potency [13] | Potency [14] | Potency [15] | Potency [16] | Potency [17]

CC1=Nc2ccc3ccccc3c2C1(C)C
inactive: Potency [1] | Potency [2] | Potency [3] | outcome [4] | activity change, positive = activation [18] -35.4% | Potency [6] | Potency [7] | Potency [19] | Potency [8] | Potency [9] | Potency [11] | max response [12] -26.2% | Potency [13] | Potency [15]

O=C(O)C[C@H](NC(=O)OCc1ccccc1)C(=O)O
inactive: Potency [1] | Potency [2] | Potency [3] | outcome [4] | Potency [5] | Potency [6] | Potency [7] | Potency [19] | Potency [8] | Potency [10] | Potency [11] | max response [12] -0.276% | Potency [13] | Potency [14] | Potency [15] | Potency [16] | Potency [17]

CCc1ccccc1
inactive: Potency [1] | Potency [2] | Potency [3] | outcome [4] | Potency [5] | Potency [6] | Potency [7] | Potency [19] | Potency [8] | Potency [9] | Potency [11] | max response [12] 10.2% | Potency [13] | Potency [14] | Potency [15] | Potency [16] | Potency [17]

Cc1ccccc1S
inactive: Potency [1] | Potency [2] | Potency [3] | outcome [4] | Potency [5] | Potency [6] | Potency [7] | Potency [19] | Potency [8] | Potency [9] | Potency [11] | max response [12] -6.46% | Potency [13] | Potency [14] | Potency [15] | Potency [16] | Potency [17]

C[C@]1(Cn2ccnn2)[C@H](C(=O)O)N2C(=O)C[C@H]2S1(=O)=O
inactive: Potency [1] | Potency [2] | Potency [3] | outcome [4] | Potency [5] | Potency [6] | Potency [7] | Potency [19] | Potency [8] | Potency [9] | Potency [10] | Potency [11] | max response [12] 2.48% | Potency [13] | Potency [14] | Potency [15] | Potency [16] | Potency [17]

Cc1cc2c(OCC(CNC(C)(C)C)OC(=O)c3ccccc3)cccc2[nH]1 (stereo not given)
active: Potency [1] 26.6 µM
inactive: Potency [2] | Potency [3] | outcome [4] | Potency [5] | Potency [6] | Potency [19] | Potency [8] | Potency [10] | Potency [11] | max response [12] -21.5% | Potency [13] | Potency [15]

CC1(C)O[C@@H]2C[C@H]3[C@@H]4C[C@H](F)C5=CC(=O)C=C[C@]5(C)[C@H]4[C@@H](O)C[C@]3(C)[C@]2(C(=O)CO)O1
inactive: Potency [1] | Potency [2] | Potency [3] | outcome [4] | Potency [5] | Potency [6] | Potency [7] | Potency [19] | Potency [8] | Potency [9] | Potency [10] | Potency [11] | max response [12] -1.56% | Potency [13] | Potency [15] | Potency [16] | Potency [17]
